GLP1R cytotox – qHTS of GLP-1 Receptor Inverse Agonists: Cytotox Screen; actives 0.13% (n = 410,000); Potency, µM (doses to about 38.3 µM), for the others: at the highest dose activity change, negative = inhibition, hits mostly inhibitors; HEK293 cAMP-luciferase reporter cells, luminescence, 24 h;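 also: loss of luciferase light is scored as toxicity; potency is read from the fitted curve at half-maximal effect; % is scaled to controls: 0 for no effect and ±100 for the full control effect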
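MLSMR compounds, 24 hr on cells at 37 deg C/5% CO2; luminescence after luciferase reagent (12 min RT). Inhibition counted as the undesired cytotoxic outcome.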
GLS inhibitor – qHTS for Inhibitors of Glutaminase (GLS) | GLS enzymatic activity, qHTS titration | actives 0.21% (n = 410,000) | Potency, µM (series often up to 45.5 µM), inactives show top-dose activity change, negative = inhibition, actives largely listed as inhibitors | Glutaminase kidney isoform, mitochondrial (Homo sapiens), O94925; also: potency is read from the fitted curve at half-maximal effect; % is scaled to controls: 0 for no effect and ±100 for the full control effect
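Assay buffer: 45 mM KH2PO4 pH 8.2, 0.02% Tween-20. hKGA acts on L-glutamine (1 mM solution added); product glutamate is reported by an oxidase/peroxidase Amplex Red coupling, with fluorescence taken at baseline and 30 min.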
hERG WT inh – qHTS for Inhibitors of KCHN2 3.1: Wildtype qHTS. AID 720551, 2013. activity change, % at 1.84 µM. actives 0.37% (n = 340,000). U2OS, BacMam KCNH2, thallium flux FluxOr; active compounds read low. Voltage-gated inwardly rectifying potassium channel KCNH2 (Homo sapiens), Q12809;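 active = maximum activity change below -70%; inconclusive = maximum activity change between -70% and -50%; inactive = maximum activity change above -50%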; also: % is scaled to controls: 0 for no effect and ±100 for the full control effect
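U2OS cells were transduced with wild-type KCNH2 virus (2.03 x 10^8 / mL) for 4 h at room temperature, then cultured overnight at 37 C. Thallium flux was read with FluxOr dye. Rate constants were normalized to DMSO controls.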
KCNH2 3.1 inh – qHTS for Inhibitors of KCHN2 3.1: Mutant qHTS. Potassium voltage-gated channel subfamily H member 2, brain isoform KCNH2 3.1 (human). U2OS KCNH2 3.1, thallium flux FluxOr; active compounds read low. activity change, % (tested at about 1.8 µM). actives 0.95% (n = 340,000);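 active = maximum activity change below -70%; inconclusive = maximum activity change from -70% to -50%; inactive = maximum activity change above -50%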;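 also: thallium influx rate constant from kinetic fluorescence after stimulation buffer; % is scaled to controls: 0 for no effect and ±100 for the full control effect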
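Kinetic fluorescence (2 min after stimulation buffer) measures Tl+ influx through KCNH2 3.1 expressed by viral transduction in U2OS cells; the rate constant is normalized against DMSO controls serving as positive and negative references.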
GLP1R inv ag – qHTS of GLP-1 Receptor Inverse Agonists (Inhibition Mode); AID 624417, 2012; HEK293 GLP-1R CRE-luciferase, luminescence, 24 h; GLP-1R form is constitutively active; Potency, µM (titrated, usually from 38.3 µM), without a hit: top-dose activity change, negative = inhibition, hits mostly inhibitors; actives 1.6% (n = 410,000); also: potency is read from the fitted curve at half-maximal effect; % is scaled to controls: 0 for no effect and ±100 for the full control effect; nearly all actives have a fitted effect of over 55% in size
Target sequence (P43220 whole entry, looked up): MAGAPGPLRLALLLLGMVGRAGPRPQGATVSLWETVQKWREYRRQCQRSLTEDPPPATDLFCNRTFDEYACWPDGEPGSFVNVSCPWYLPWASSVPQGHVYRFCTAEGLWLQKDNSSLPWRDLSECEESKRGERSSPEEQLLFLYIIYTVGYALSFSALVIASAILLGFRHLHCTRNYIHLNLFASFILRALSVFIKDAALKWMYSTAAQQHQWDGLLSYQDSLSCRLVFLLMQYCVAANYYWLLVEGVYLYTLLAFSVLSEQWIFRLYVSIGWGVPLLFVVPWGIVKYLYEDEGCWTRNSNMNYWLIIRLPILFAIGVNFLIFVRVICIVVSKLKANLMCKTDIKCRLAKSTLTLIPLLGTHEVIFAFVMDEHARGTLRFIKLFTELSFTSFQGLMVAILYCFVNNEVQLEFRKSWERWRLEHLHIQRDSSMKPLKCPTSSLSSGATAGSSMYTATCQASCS
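HEK293 cells stably co-expressing constitutively active GLP-1R and a cAMP-responsive luciferase reporter were seeded in DMEM with 10% Nu serum, given compounds after 12 h, and incubated 24 h at 37 deg C. Luminescence was then read.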
GLP1R ag – qHTS of GLP-1 Receptor Agonists; Glucagon-like peptide 1 receptor (Homo sapiens), P43220; HEK293 GLP-1R CRE-luciferase, luminescence, 4-6 h; cells express a hypersensitive GLP-1R form; Potency, µM (series often up to 45.6 µM), without a hit: at the top dose activation, hits mostly activators; actives 0.007% (n = 380,000); also: potency is read from the fitted curve at half-maximal effect; % of control where 0% means no effect
* marks the source's active call; other numbers are inactive results; i = inactive; ? = inconclusive; nt = no result shown. An excerpt weighted towards active compounds, which were near 2.8% of everything screened. Unless noted, calls follow the shape of the dose curve; as a rule, active = well fitted curve in the direction sought with a large enough effect; inconclusive = small, poorly fitted or top-dose-only effect, or another doubt; inactive = no such curve, though single readings can be large; an effect the other way counts as inactive or inconclusive.

SMILES | GLP1R cytotox | GLS inhibitor | hERG WT inh | KCNH2 3.1 inh | GLP1R inv ag | GLP1R ag
C=C(C)CNC(=S)NNC(=O)CCn1c2cc(Cl)ccc2c2ccc(Cl)cc21 | -8% | -3% | -12 | 3 | 11µM* | -12%
Cc1oc(-c2cccc(Cl)c2)nc1CN1CCC(C(=O)NCCCN2CCN(c3ccccc3F)CC2)CC1 | 0% | 6% | nt | nt | 4% | nt
CSc1nn(Cc2cccc(Cl)c2)c(N(C(C)=O)C(C)=O)c1S(=O)(=O)c1ccccc1 | -13% | 22% | nt | nt | 13µM* | -4%
O=C(c1ccccc1)c1sc(N2CCCCCC2)nc1-c1ccccc1 | 97% | 8% | 3 | -28 | 5µM* | 12%
Cc1ccc2oc(C(=O)Nc3ccc(S(=O)(=O)N4CCCC(C)C4)cc3)cc(=O)c2c1 (configuration not stated) | -4% | -6% | nt | nt | -7% | nt
COc1cc(/C=N/NC(N)=S)ccc1OCc1ccc(C)cc1 | 13µM* | 0% | 22 | 0 | ? | 19%
CC(C)(C)C(=O)/C(=C/c1ccc(Cl)cc1)n1cncn1 | -8% | 2% | 14 | -1 | 4µM* | -4%
O=C(CNC(=O)c1ccncc1)N/N=C/c1cc(Br)ccc1O | -11% | 19% | 4 | nt | 2% | -1%
Cc1nn(C)c2c1c(C(F)(F)F)cc(=O)n2CC(=O)N1CCC(C)CC1 | -11% | -6% | nt | nt | 13% | nt
COc1ccccc1NS(=O)(=O)c1ccc(C)c(C(=O)NC2CCN(Cc3ccccc3)CC2)c1 | -3% | 0% | 47 | -25 | 11µM* | -12%
Cc1nn(C)c(Cl)c1CN1CCCC(CO)(Cc2ccccc2)C1 (configuration not stated) | 4% | 2% | 0 | -85* | -2% | 0%
COc1ccccc1CNC(=O)CN1C(=O)NC2(CCCc3sccc32)C1=O (configuration not stated) | -3% | -3% | -236* | 10 | -1% | 2%
Nc1ccc(Cn2ccc3c4c(N)nc(N)nc4ccc32)cc1 | 7.9µM* | 11% | 3 | -19 | ? | 13%
Cc1cccc(CNC(=O)CCCN2C(=O)COc3ccc(C)cc32)c1 | -5% | 2% | nt | nt | -25% | nt
CCCN(CCC)c1nc2ccccc2nc1C(C#N)C(=O)OC(C)COC (configuration not stated) | 4% | 9% | -3 | 4 | 10µM* | 17%
FCc1nc2nc(Cl)c(Cl)nc2[nH]1 | 5% | -6% | -8 | 6 | -6% | -1%
O=C(NCc1ccco1)C1CCN(c2nc3ccccc3n2Cc2ccccc2F)CC1 | -4% | 0% | ? | -105* | ? | 14%
COc1ccc(/C=c2\s/c(=C\C(=O)C(C)(C)C)[nH]c2=O)cc1O | ? | 10% | -3 | 7 | 45% | 3%
COc1ccc(Cl)cc1NC(=O)Cn1c(=O)n(Cc2cccs2)c(=O)c2cccnc21 | -9% | -3% | nt | nt | -27% | nt
CC(C)(Cc1ccc(O)cc1)NC(=O)SCc1ccccc1 | 3% | -5% | -9 | -2 | 13µM* | 13%
CCCc1cc(=O)[nH]c(SCc2nc(-c3ccc(OC)cc3)no2)n1 | 4% | -6% | nt | nt | 5% | nt
CN(C)c1ccc(Nc2nc(N)c3ccccc3n2)cc1 | -12% | 5% | 23 | 2 | 2µM* | -4%
COC(=O)c1c(NC(=O)C2COc3ccccc3O2)sc2c1CCN(Cc1ccccc1)C2 (configuration not stated) | -7% | -13% | 3 | -92* | ? | 2%
Cc1ccc(CN2CCN(Cc3cc(=O)c4ccccc4[nH]3)CC2CCO)o1 (configuration not stated) | -7% | 5% | -118* | -2 | 0% | 5%
COc1cc(CCCN2C(=S)NC[C@@H]2Cc2ccccc2)cc(OC)c1OC | 2% | 2% | 1 | -9 | 9% | 2%
SMILES | GLP1R cytotox | GLS inhibitor | hERG WT inh | KCNH2 3.1 inh | GLP1R inv ag | GLP1R ag
CC(C)(C)CC(C)(C)NCC(O)COc1ccc2c(c1)CCC2 (configuration not stated) | ? | -9% | 3 | -11 | 10µM* | -4%
CCOc1ccc(C(=O)Nc2cc(-c3nc4ccccc4[nH]3)ccc2Cl)cc1[N+](=O)[O-] | ? | 1% | -27 | -70* | ? | -4%
Cc1ccc(Cn2c(C(C)NC(=O)c3ccccc3)nc3ccccc32)cc1 (configuration not stated) | -9% | 2% | nt | nt | ? | nt
CC(=O)c1c(C)cc(C)c(CSc2ccccn2)c1C | -2% | 11% | -1 | -13 | 7% | -2%
Cc1ccc(N/C(N)=N/c2nc3c(c(=O)[nH]2)CCCC3)c(C)c1 | 2% | 7% | -29 | -7 | -6% | 7%
COC(=O)CC1(C(=O)OC)Oc2ccc(Br)cc2C(=O)N1c1ccc(Br)cc1Cl (configuration not stated) | -41% | -2% | 6 | 1 | 10µM* | 14%
c1ccc(CO/N=C(\c2ccc(C3CC3)nc2)C2CC2)cc1 | 2% | -9% | 4 | 1 | 7.9µM* | -2%
O=S(=O)(NCc1cccc(Br)c1)c1ccc(-c2cc(C(F)(F)F)on2)s1 | -8% | -10% | nt | nt | ? | nt
CC1CN(C(=O)c2ccc(NS(=O)(=O)c3ccc(F)cc3)cc2)CC(C)O1 (configuration not stated) | 1% | -4% | 12 | -12 | 8% | -2%
COC(=O)c1ccc(OCC(O)CN2CCN(C(=O)c3ccco3)CC2)c(OC)c1 (configuration not stated) | 7% | -2% | 2 | -85* | 14% | 7%
CCc1ccc(NC(=O)CO/N=C(\C)c2cc3ccccc3o2)cc1 | -1% | -2% | i | 3 | 11µM* | 15%
Cc1ccc(NS(=O)(=O)c2cccc(C(=O)NCC(c3ccc(F)cc3)N3CCOCC3)c2)cc1 (configuration not stated) | -11% | ? | 1 | -6 | 10µM* | 5%
COc1cccc(/C=N/N2CCN(c3ccccc3OC)CC2)c1 | -2% | 31% | -25 | -120* | ? | -6%
CC1CCCN(c2ccc(N)cc2C(N)=O)C1 (configuration not stated) | 14% | 7.1µM* | 0 | -9 | ? | 10%
